Here are results for 91 molecules from PubChem BioAssay AID493168 (National Center for Advancing Translational Sciences (NCATS), 2011).

In this assay the target is Ubiquitin carboxyl-terminal hydrolase 2 (Homo sapiens) (UniProt O75604). The assay is described as follows: Confirmation Assay for Inhibitors of Ubiquitin-specific Protease USP2a Using CHOP2 as the Reporter. Also: nearly all actives have a fitted effect of over 55% in size. The method in brief:
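USP2 core (10 nM final) was preincubated with compound for 30 min at RT in Tris-HCl pH 8.0, CaCl2, beta-mercaptoethanol, CHAPS. Ub-CHOP2 and reporter substrate (25 nM final each) were added, and fluorescence (Ex 485/Em 531 nm) was read after 60 min.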

Each structure is given as a SMILES string. Results filed as inconclusive are left out. Where a call stands in place of a potency, no number is given. Calls of active or inactive are those of the source. Calls follow the shape of the dose curve; as a rule, active = well fitted inhibition curve with a large enough effect; inconclusive = small, poorly fitted or top-dose-only effect, or effect the other way; inactive = flat fitted curve, though single readings scatter.
Potency is read from the fitted curve at half-maximal effect.

Sequence of Ubiquitin carboxyl-terminal hydrolase 2 (Homo sapiens) (O75604 whole entry, looked up): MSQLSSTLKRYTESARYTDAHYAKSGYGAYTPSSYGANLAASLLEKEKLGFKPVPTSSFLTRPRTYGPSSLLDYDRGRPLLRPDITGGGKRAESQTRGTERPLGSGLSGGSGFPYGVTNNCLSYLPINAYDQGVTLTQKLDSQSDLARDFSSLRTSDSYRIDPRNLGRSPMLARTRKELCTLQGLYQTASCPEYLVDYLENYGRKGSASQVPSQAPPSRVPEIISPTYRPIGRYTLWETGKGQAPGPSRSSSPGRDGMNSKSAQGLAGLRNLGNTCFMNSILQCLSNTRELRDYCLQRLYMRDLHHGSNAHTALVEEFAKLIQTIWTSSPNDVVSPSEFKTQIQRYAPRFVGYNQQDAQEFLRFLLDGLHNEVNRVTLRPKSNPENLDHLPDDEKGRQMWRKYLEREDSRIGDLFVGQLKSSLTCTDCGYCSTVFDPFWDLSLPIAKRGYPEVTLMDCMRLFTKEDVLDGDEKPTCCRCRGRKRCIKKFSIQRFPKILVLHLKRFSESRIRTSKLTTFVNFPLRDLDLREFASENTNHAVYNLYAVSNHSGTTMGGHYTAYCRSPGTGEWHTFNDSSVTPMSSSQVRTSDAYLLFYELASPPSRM

For `CC1CCN(c2ccc3c(c2)S(=O)(=O)c2cccc(C(=O)NC4CC4)c2C3=O)CC1`, the Potency entry is “inactive”.

Take `COCCn1c(CN(Cc2ccccc2)Cc2ccccc2)nc2c1c(=O)n(C)c(=O)n2C`: the Potency result is “inactive”.

`N#CC(c1ccccc1)c1ccc(C(=O)c2ccc(F)cc2)cc1` (stereo unspecified): the Potency result was “inactive”.

For the molecule `CCC(=O)Nc1c2c(nn1-c1ccc(F)cc1)CS(=O)C2` (stereo unspecified), the Potency result was “inactive”.

In the case of `COc1ccc(-n2c(=S)[nH]c3cc(C(=O)NCc4ccc(F)cc4)ccc3c2=O)c(OC)c1`, the Potency entry was “inactive”.

`CCOC(=O)N1CCN(C(=O)CN(c2ccc(C)c(C)c2)S(=O)(=O)c2ccccc2)CC1`: the Potency result is “inactive”.

In the case of `Cc1ccc(Nc2nc(N)nc(CN3CCN(C(=O)c4ccco4)CC3)n2)cc1Cl`, the Potency result is “inactive”.

As for `Cc1cc(C)c(NC(=O)C[N+](C)(C)CC(O)COc2cccc3ccccc23)c(C)c1` (stereo unspecified), the Potency result was “inactive”.

Consider `CC(C)OCCCNC(=O)c1c(N)n(/N=C/c2ccccn2)c2nc3ccccc3nc12`, for which the Potency entry was “inactive”.

For the molecule `COc1ccc(NC(=S)NC(=O)/C=C/c2ccco2)cc1`, the Potency entry was “inactive”.

For `CC(=O)OCC(=O)Nc1ccc(Cl)cc1Cl`, the Potency entry was “inactive”.

As to `O/N=C/c1ccccc1OCc1ccccc1F`, the Potency entry is “inactive”.

In the case of `O=C1OC[C@@H]2CCCN2C(=O)[C@@H](CC(=O)N(CCO)Cc2ccccc2)C/C=C\C[C@@H]1Cc1ccc(F)cc1`, the Potency entry was “inactive”.

Regarding `O=C(OCc1ccccc1)C1CCCN1C(=O)c1cccs1` (stereo unspecified), the Potency result is “inactive”.

Turning to `O=C(OCC1OC(n2ncc(=O)[nH]c2=O)C(OC(=O)c2ccccc2)C1OC(=O)c1ccccc1)c1ccccc1` (stereo unspecified), the Potency was 13.1 µM (active).

For the molecule `COc1ccc(-c2csc(N3CCN(C(=O)c4ccco4)CC3)n2)cc1`, the Potency result is “inactive”.

Take `CC(=O)O[C@H]1[C@H](O)[C@H](Oc2c(O)c(C)c3c4c2[C@@H](C)CC[C@@H]4[C@@H](C)C[C@H]3C=C(C)C)O[C@@H](C)[C@H]1O`: the Potency result was “inactive”.

On to `CCOc1ccc2[nH]c(=O)c(CN(Cc3cccs3)Cc3nnnn3C(C)(C)CC)cc2c1`, for which the Potency entry is “inactive”.

For the molecule `O=C(c1ccc([N+](=O)[O-])cc1)N(Cc1ccc(Cl)cc1)N1C(=O)CCCC1=O`, the Potency entry was “inactive”.

In the case of `O=C(CSc1nc(O)cc(=O)n1-c1ccccc1)NC1CCCCC1`, the Potency entry is “inactive”.

With `CSC1=NCCN1C(=O)Cc1ccc(F)cc1`, the Potency result is “inactive”.

Regarding `COc1cc(C(c2c(C)[nH][nH]c2=O)c2c(C)[nH][nH]c2=O)ccc1OCc1ccc([N+](=O)[O-])cc1`, the Potency entry is “inactive”.

Consider `N#CCc1ccc(NC(=O)/C=C/c2ccc([N+](=O)[O-])o2)cc1`, for which the Potency entry was “inactive”.

With `Cc1ccccc1[C@@H]1C(C#N)=C(N)S[C@H]1C(=O)c1ccccc1`, the Potency entry was “inactive”.

Regarding `Nc1cc(N)nc(SCC(=O)N2CCCCC2)n1`, the Potency result is “inactive”.

Consider `O=c1[nH]c(=S)[nH]c2c1C(c1ccc(Br)cc1)c1c([nH]c(=S)[nH]c1=O)O2`, for which the Potency was 9.27 µM (active).

Regarding `CC(=O)COc1ccc2c(-c3ccccc3)cc(=O)oc2c1`, the Potency result is “inactive”.

Take `CCOc1ccccc1C(=O)Nc1nnc(C(C)C)s1`: the Potency entry is “inactive”.

`O=C1/C(=C/C=C/c2ccco2)SC(=S)N1NS(=O)(=O)c1ccccc1`: the Potency is 8.26 µM (active).

Regarding `COc1ccccc1-c1nnc(SCC(=O)Nc2nc(-c3ccccc3)cs2)n1C`, the Potency entry is “inactive”.

For `O=C1/C(=C/C=C/c2ccco2)SC(=S)N1c1ccc(O)cc1`, the Potency is 5.21 µM (active).

As to `CCN(CC(=O)Nc1ccc(NC(C)=O)cc1)C(=O)c1ccc(N2CCC(C)CC2)c([N+](=O)[O-])c1`, the Potency entry was “inactive”.

Take `Cc1sc2nc(CN3CCN(c4ccc(O)cc4)CC3)[nH]c(=O)c2c1C`: the Potency entry is “inactive”.

For the molecule `Cc1ccc(-c2cc(-c3ccc(C)cc3)[n+](-c3ccc(C(=O)[O-])cc3)c(-c3ccc(C)cc3)c2)cc1`, the Potency result was “inactive”.

For the molecule `O=[N+]([O-])c1c(NCCO)cc(N2CCN(Cc3ccc4c(c3)OCO4)CC2)c2nonc12`, the Potency result is “inactive”.

In the case of `COC(=O)c1[nH]c2ccc(C)cc2c1NC(=O)CN1CCCc2ccccc21`, the Potency result was “inactive”.

In the case of `Cc1nc(N(C)C)c2sc(=S)n(C)c2n1`, the Potency entry is “inactive”.

As for `CC1CCCCN1CCNC(=O)c1cnn2ccccc12` (stereo unspecified), the Potency result is “inactive”.

With `Cc1cc(C(=O)Nc2ccccc2N2CCOCC2)c2ccccc2n1`, the Potency result is “inactive”.

On to `CCOC(=O)COc1c(OC)cc(Cl)cc1C1Nc2ccccc2C(=O)N1c1ccccc1` (stereo unspecified), for which the Potency entry is “inactive”.

Turning to `Cc1ccc(C2=[N+]([O-])C(C)N(O)C2(C)C)o1` (stereo unspecified), the Potency entry was “inactive”.

Consider `C#CCOCCOCCOCCNc1nc(N2CCN(C(=O)CCCCCCCCCCNC(=O)[C@H]([C@@H](C)CC)n3cc(CCCCCN)nn3)CC2)nc(N2CCN(C(=O)CCCCCCCCCCNC(=O)[C@H]([C@@H](C)CC)n3cc(CCCCN=C(N)N)nn3)CC2)n1`, for which the Potency is 6.56 µM (active).

In the case of `Clc1ccc2c(N/N=C/c3ccc(Br)cc3)ccnc2c1`, the Potency was 13.1 µM (active).

Consider `O=C(N/N=C/c1ccc(-c2ccc(S(=O)(=O)Nc3ncccn3)cc2)o1)c1cc2ccccc2cc1O`, for which the Potency is 9.27 µM (active).

In the case of `C#CCOCCOCCOCCNc1nc(N2CCN(C(=O)CCCCCCCCCCNC(=O)[C@@H](CCC(=O)O)n3cc(CCCCCN)nn3)CC2)nc(N2CCN(C(=O)CCCCCCCCCCNC(=O)[C@H]([C@@H](C)CC)n3cc(CCCCCN)nn3)CC2)n1`, the Potency is 11.7 µM (active).

Turning to `O=C(Nc1ncccc1Cl)c1cccc(F)c1`, the Potency entry is “inactive”.

`O=C(COC(=O)c1ccc(F)c(S(=O)(=O)N2CCOCC2)c1)c1ccccc1`: the Potency entry is “inactive”.

Take `CCOc1ccccc1N(CC(=O)NC(C)(C)C)C(=O)c1ccc(CN2CCOCC2)o1`: the Potency result is “inactive”.

On to `CCN=C1SC(C(=O)Nc2cccc(OCC)c2)CC(=O)N1CC` (stereo unspecified), for which the Potency entry is “inactive”.

With `CCOc1ccc(NC(=O)CSc2nnc(Cn3c(=O)sc4ccccc43)n2C)cc1`, the Potency entry is “inactive”.

`CCCNC(=O)CS(=O)Cc1nc(-c2ccccc2C)oc1C` (stereo unspecified): the Potency result was “inactive”.

In the case of `N#C/C(=C\c1ccc(O)c(O)c1)C(=O)Nc1cccc2ncccc12`, the Potency was 18.5 µM (active).

Take `CN(c1cccc(NC(=O)Nc2cccc(Cl)c2)c1)S(C)(=O)=O`: the Potency result was “inactive”.

Take `O=C(CSc1nnc(SCc2ccccc2)s1)N/N=C/C=C/c1ccco1`: the Potency is 13.1 µM (active).

With `CC(=O)Nc1ccc(NC(=O)[C@@H](NC(=O)c2cccc(C)c2)C(C)C)cc1`, the Potency result was “inactive”.

Take `CCn1nc(C(=O)N[C@@H](CCSC)c2nc3ccccc3[nH]2)c2ccccc2c1=O`: the Potency result was “inactive”.

On to `N#Cc1c(NC(=O)CSc2ncnc3sccc23)oc(-c2ccco2)c1-c1ccco1`, for which the Potency is 13.1 µM (active).

Regarding `COc1cc(C)ccc1OCCOc1cc(C)ccc1Cl`, the Potency result was “inactive”.

`Cc1c(NC(=O)C2CCCN2S(=O)(=O)c2ccc(Cl)cc2)c(=O)n(-c2ccccc2)n1C` (stereo unspecified): the Potency entry is “inactive”.

Regarding `COC(=O)c1[nH]c2cc(OC)ccc2c1N`, the Potency entry is “inactive”.

`COc1ccc(-c2noc(CSc3nnc(Cc4ccccc4)n3-c3ccc(Cl)cc3)n2)cc1`: the Potency result was “inactive”.

As for `CCCCCCCCCCC[N+](C)(C)CC/C=C1/c2ccccc2Sc2ccc(Cl)cc21`, the Potency was 9.27 µM (active).

`CCOc1ccc(NC(=O)c2cccc(-n3cnnn3)c2)cc1`: the Potency entry is “inactive”.

Take `O=S(=O)(c1ccccc1)N(CC1CO1)c1cc(Cl)ccc1Cl` (stereo unspecified): the Potency entry is “inactive”.

Consider `O=C(NC12CC3CC(CC(C3)C1)C2)C1=COCCO1`, for which the Potency result was “inactive”.

Consider `O=C(O)CC(C(=O)O)N1C(=O)/C(=C/C=C/c2ccco2)SC1=S` (stereo unspecified), for which the Potency was 4.14 µM (active).

`O=C(COc1ccccc1)Nc1nnc(-c2ccc(Cl)s2)o1`: the Potency result was “inactive”.

As to `COc1cccc(N2CCN(C(=O)CN(C)S(=O)(=O)c3ccc4c(c3)CCC(=O)N4)CC2)c1`, the Potency result is “inactive”.

Turning to `NC(=O)c1ncc(C(F)(F)F)cc1Oc1cccc(F)c1`, the Potency result was “inactive”.

Take `CN(C)c1ccc(-c2ccccc2)nn1`: the Potency result was “inactive”.

Take `O=c1cc2oc3cc(O)c(O)cc3c(-c3ccccc3[N+](=O)[O-])c-2cc1O`: the Potency was 18.5 µM (active).

Turning to `C#CCOCCOCCOCCNc1nc(N2CCN(C(=O)CCCCCCCCCCNC(=O)Cn3cc(C[C@@H](C)O)nn3)CC2)nc(N2CCN(C(=O)CCCCCCCCCCNC(=O)[C@@H]([C@H](C)CC)n3cc(CCCCCN)nn3)CC2)n1`, the Potency was 11.7 µM (active).

Regarding `COC(=O)c1ccccc1NC(=O)CSc1nc(O)cc(=O)n1C1CCCC1`, the Potency entry was “inactive”.

For `CC(=O)c1cccc(NC(=O)C(C)OC(=O)c2cc(=O)[nH]c3ccccc23)c1` (stereo unspecified), the Potency was 6.56 µM (active).

As for `O=C(C[n+]1cccc(C(=O)N/N=C/c2ccc(Br)cc2)c1)c1ccccc1`, the Potency result was “inactive”.

`O=C(OCc1nc2ccccc2[n+]([O-])c1C(=O)c1ccccc1)c1cccs1`: the Potency entry was “inactive”.

In the case of `C#CCOCCOCCOCCNc1nc(N2CCN(C(=O)CCCCCCCCCCNC(=O)Cn3cc(CCCCCN)nn3)CC2)nc(N2CCN(C(=O)CCCCCCCCCCNC(=O)[C@H]([C@@H](C)CC)n3cc(CCCCCN)nn3)CC2)n1`, the Potency is 4.65 µM (active).

Regarding `Cc1ccc(S(=O)(=O)N2[C@@H](c3ccc(C(C)(C)C)cc3)C(C(=O)O)=CC[C@H]2c2ccc(Cl)cc2)cc1`, the Potency was 14.7 µM (active).

With `O=C(NC1CCCCC1)C(c1ccco1)N(Cc1ccco1)C(=O)c1ccco1` (stereo unspecified), the Potency result was “inactive”.

Turning to `CCCc1nc(SCC(N)=O)[nH]c(=O)c1CC`, the Potency result was “inactive”.

As to `O=C1c2ccccc2C(=O)N1CCCCn1c(=O)oc2ccccc21`, the Potency result was “inactive”.

`COc1ccc(CCN2CC(C#N)=C3c4cc(OC)c(OC)cc4CCN3C2)cc1OC`: the Potency entry is “inactive”.

In the case of `CC1CCCC(N2CCN(C(=O)c3cccc(F)c3)CC2)C1` (stereo unspecified), the Potency entry was “inactive”.

For `COc1cc(/C=C/[N+](=O)[O-])ccc1OCc1cccc(C(=O)O)c1`, the Potency entry was “inactive”.

For the molecule `Cc1ccc(C)n1-c1cc(S(=O)(=O)N2CCOCC2)ccc1N1CCCC1`, the Potency entry was “inactive”.

For `Cc1ccc(C(C)C)c(OCc2nn(CC(=O)c3ccc(OC(F)F)cc3)c3[n+]2CCCCC3)c1`, the Potency result was “inactive”.

For the molecule `Cc1cccc(NCc2nc(-c3ccccc3)no2)c1`, the Potency result is “inactive”.

As to `CCOC(=O)C1CCCN(C(=O)c2cc(-c3ccco3)nc3ccccc23)C1` (stereo unspecified), the Potency is 18.5 µM (active).

On to `O=C(CNC(=O)c1ccco1)Nc1ccc(S(=O)(=O)N2CCCC2)cc1`, for which the Potency result is “inactive”.

As for `CC(=O)Nc1cc[n+](CC(=O)c2ccc(Cl)cc2)cc1`, the Potency entry was “inactive”.

On to `CC1=NC(C(F)(F)F)(C(F)(F)F)C2=C(CC(C)(C)CC2=O)N1Cc1ccco1`, for which the Potency result is “inactive”.
